# Screen size: about 39,000 compounds; about 3,300 (8.5%) were called active. Many of the other results were omitted from the sample, so actives are more common in it than they were.
# Tested on: HepG2
# Test: cytotoxicity call (relative viability < 0.9)
# Conditions: 10 µM
row,Structure (SMILES),cytotoxicity call
1,Cc1noc(C)c1S(=O)(=O)Nc1ccc2c(c1)C(=O)N([C@H](C)CO)C[C@H](C)[C@H](CN(C)C(=O)Nc1ccc(C(F)(F)F)cc1)OCCCC[C@@H](C)O2,inactive
2,Cc1ccc2nc(/N=C/c3ccc(Cl)cc3Cl)sc2c1,inactive
3,COC1=C(OC)C(=O)C(CCCCCCCCCCO)=C(C)C1=O,active
4,COCCc1ccc(OCC(O)CNC(C)C)cc1.O=C(O)C(O)C(O)C(=O)O (configuration not stated),inactive
5,COc1ccc(NC(=O)N(C)C[C@H]2OCCCC[C@@H](C)Oc3ccc(NS(=O)(=O)c4ccc(F)cc4)cc3C(=O)N([C@@H](C)CO)C[C@@H]2C)cc1,inactive
6,c1ccc(-c2nc3ccccc3o2)cc1,inactive
7,C[C@@H]1CCCCO[C@@H](CN(C)S(=O)(=O)c2cccs2)[C@@H](C)CN([C@@H](C)CO)C(=O)c2cc(NS(=O)(=O)c3ccc(Cl)cc3)ccc2O1,active
8,C[C@@H]1CN([C@@H](C)CO)C(=O)c2cc(NC(=O)Nc3ccc(F)cc3)ccc2O[C@@H](C)CCCCO[C@H]1CN(C)S(=O)(=O)c1ccccc1,inactive
9,COc1ccc(NC(=O)N(C)C[C@H]2OCCCC[C@H](C)Oc3ccc(NC(=O)Nc4ccccc4)cc3C(=O)N([C@@H](C)CO)C[C@H]2C)cc1,inactive
10,COc1ccc(NC(=O)Nc2ccc3c(c2)C(=O)N([C@@H](C)CO)C[C@@H](C)[C@@H](CN(C)S(=O)(=O)c2ccc(OC)cc2)OCCCC[C@H](C)O3)cc1,inactive
11,Cc1noc(C)c1NC(=O)Nc1ccc2c(c1)C(=O)N([C@H](C)CO)C[C@@H](C)[C@H](CN(C)Cc1ccc(Oc3ccccc3)cc1)O2,inactive
12,COCCNC(=O)C[C@@H]1C[C@@H]2c3cc(NC(=O)COC)ccc3O[C@@H]2[C@@H](CO)O1,inactive
13,O=C(O)CCCN1C(=O)c2cccc3cccc(c23)C1=O,inactive
14,COc1ccc(S(=O)(=O)Nc2ccc3c(c2)C(=O)N([C@@H](C)CO)C[C@H](C)[C@H](CN(C)Cc2ccc(Oc4ccccc4)cc2)O3)cc1,inactive
15,CO[C@H]1CN(C)C(=O)c2cc(NS(=O)(=O)c3ccccc3)ccc2OC[C@@H](C)N(C(=O)NC(C)C)C[C@H]1C,inactive
16,C[C@H](CO)N1C[C@H](C)[C@H](CN(C)C(=O)Nc2ccc(F)cc2)OCCCC[C@H](C)Oc2ccc(NC(=O)Nc3ccc(C(F)(F)F)cc3)cc2C1=O,inactive
17,Cn1cnc(S(=O)(=O)N[C@@H]2CC[C@@H](CC(=O)Nc3ccccc3)O[C@H]2CO)c1,inactive
18,O=c1ccc2cc3ccoc3cc2o1,inactive
19,CC(C)N1CC=C[C@@]23O[C@@H]4C=CCOC(=O)[C@@H]4[C@H]2C(=O)N([C@@H](C)CO)[C@@H]3C1=O,inactive
20,CN1C(=O)c2cc(NC(=O)c3cscn3)ccc2OC[C@@H]2O[C@H](CC(=O)N3CCOCC3)CC[C@H]21,inactive
21,OCCc1ccc(O)c(O[C@H]2O[C@@H](CO)[C@@H](O)[C@@H](O)[C@@H]2O)c1,inactive

row,Structure (SMILES),cytotoxicity call
1,C[C@H]1CN([C@@H](C)CO)C(=O)Cc2cc(NC(=O)c3ccncc3)ccc2O[C@H]1CN(C)Cc1ccncc1,inactive
2,C[C@@H]1CN([C@@H](C)CO)C(=O)c2cc(NC(=O)Nc3ccc(F)cc3)ccc2O[C@@H](C)CCCCO[C@H]1CN(C)CC1CC1,inactive
3,CC(C)NC(=O)N(C)C[C@@H]1OCc2cnnn2CCCC(=O)N([C@H](C)CO)C[C@H]1C,inactive
4,C[C@@H]1CN([C@H](C)CO)S(=O)(=O)c2ccc(C#CC3CC3)cc2O[C@H]1CN(C)C(=O)Cc1ccncc1,inactive
5,C[C@H](CO)N1C[C@H](C)[C@@H](CN(C)S(=O)(=O)c2ccc(-n3cccn3)cc2)OCc2cn(nn2)CCCC1=O,inactive
6,C[C@@H]1CN([C@@H](C)CO)C(=O)Cc2cc(NC(=O)Nc3ccc(C(F)(F)F)cc3)ccc2O[C@@H]1CN(C)S(=O)(=O)c1ccc(Cl)cc1,active
7,C[C@H]1CN([C@@H](C)CO)C(=O)Cc2cc(NC(=O)Nc3cccc4ccccc34)ccc2O[C@@H]1CN(C)Cc1ccc(-c2ccccc2)cc1,inactive
8,Cc1ccc(S(=O)(=O)N(C)C[C@H]2Oc3c(NC(=O)Nc4ccc(C(F)(F)F)cc4)cccc3C(=O)N([C@@H](C)CO)C[C@H]2C)cc1,active
9,C[C@H]1CCCCO[C@H](CN(C)Cc2ccc3c(c2)OCO3)[C@@H](C)CN([C@@H](C)CO)C(=O)c2cc(NC(=O)Nc3cccc4ccccc34)ccc2O1,active
10,C[C@@H]1CCCCO[C@H](CN(C)C(=O)CCC(F)(F)F)[C@@H](C)CN([C@@H](C)CO)C(=O)c2cc(NC(=O)Cc3ccccc3)ccc2O1,inactive
11,O=C1CCCNc2ccc(Cl)cc21,inactive
12,Cc1ccc(S(=O)(=O)N(C)C[C@@H]2OCCCC[C@H](C)Oc3ccc(NS(C)(=O)=O)cc3C(=O)N([C@@H](C)CO)C[C@H]2C)cc1,inactive
13,C[C@@H]1CCCCO[C@@H](CN(C)C(=O)Nc2ccc(C(F)(F)F)cc2)[C@H](C)CN([C@H](C)CO)C(=O)c2cc(N(C)C)ccc2O1,active
14,C[C@H]1CCCCO[C@@H](CN(C)Cc2ccc(C(F)(F)F)cc2)[C@@H](C)CN([C@@H](C)CO)C(=O)c2cc(NC(=O)Cc3ccccc3)ccc2O1,inactive
15,OCC1OC(OCCc2ccc(O)cc2)C(O)C(O)C1O (configuration not stated),inactive
16,CN1C(=O)c2cc(NS(=O)(=O)c3cccc(F)c3)ccc2OC[C@H]2O[C@@H](CC(=O)NCCN3CCCCC3)CC[C@H]21,inactive
17,C[C@@H]1CCCCO[C@H](CN(C)C(=O)Nc2cccc3ccccc23)[C@H](C)CN([C@H](C)CO)C(=O)c2cc(NC(=O)C3CCCCC3)ccc2O1,active
18,Cc1noc(C)c1S(=O)(=O)Nc1ccc2c(c1)C(=O)N([C@H](C)CO)C[C@@H](C)[C@H](CN(C)Cc1ccccc1)OCCCC[C@H](C)O2,inactive
19,Cc1cc(O)cc2c1O[C@](C)(CCC[C@H](C)CCC[C@H](C)CCCC(C)C)CC2,inactive
20,N[C@H](CO)COCc1ccccc1,inactive
21,O=C1O[C@H](c2ccccc2)[C@H](c2ccccc2)N2[C@H]1[C@@H](C(=O)O)[C@]1(C(=O)Nc3ccc(C#CC4(O)CCCCCC4)cc31)[C@H]2c1ccccc1OCCO,inactive

# From the antibiotic and cytotoxicity screens of Wong et al. (2023)
